Source: PubChem
Tau fibril ThT = qHTS for Inhibitors of Tau Fibril Formation, Thioflavin T Binding; Microtubule-associated protein tau (Homo sapiens), P10636; recombinant tau K18 P301L, heparin-induced fibrillization, ThT fluorescence; Potency, µM (doses to about 57.4 µM), without a hit: at the top dose activity, negative = inhibition, actives largely listed as inhibitors; 270,000 compounds, 2.1% hits; further: nearly all actives have a fitted effect of over 55% in size
Target sequence (P10636 561-689 P618L limits assumed): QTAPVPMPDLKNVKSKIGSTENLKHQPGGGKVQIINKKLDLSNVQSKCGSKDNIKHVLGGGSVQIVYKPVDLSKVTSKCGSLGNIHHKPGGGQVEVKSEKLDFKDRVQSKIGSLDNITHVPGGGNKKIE
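ThT emission at 510 nm, taken 1 hr after adding 30 uM dye, quantifies aggregates formed when 20 uM heparin acts on human tau K18 P301L for 6 hr at 37 C.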
TRb SRC2 PPI = qHTS for Inhibitors of the Interaction of Thyroid Hormone Receptor and Steroid Receptor Coregulator 2. Thyroid hormone receptor beta (Homo sapiens), P10828. TRbeta-SRC2 peptide binding, fluorescence polarization; receptor liganded with 1 µM T3. Potency, µM (doses to about 106 µM), for inactives: at the highest dose activity change, negative = inhibition, usual class: inhibitors. 280,000 compounds, 0.065% hits. AID 1469, 2008;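 further: plate controls were bound peptide for no effect and peptide without receptor for full effect; nearly all actives have a fitted effect of over 50% in size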
Target sequence (P10828 whole entry, looked up): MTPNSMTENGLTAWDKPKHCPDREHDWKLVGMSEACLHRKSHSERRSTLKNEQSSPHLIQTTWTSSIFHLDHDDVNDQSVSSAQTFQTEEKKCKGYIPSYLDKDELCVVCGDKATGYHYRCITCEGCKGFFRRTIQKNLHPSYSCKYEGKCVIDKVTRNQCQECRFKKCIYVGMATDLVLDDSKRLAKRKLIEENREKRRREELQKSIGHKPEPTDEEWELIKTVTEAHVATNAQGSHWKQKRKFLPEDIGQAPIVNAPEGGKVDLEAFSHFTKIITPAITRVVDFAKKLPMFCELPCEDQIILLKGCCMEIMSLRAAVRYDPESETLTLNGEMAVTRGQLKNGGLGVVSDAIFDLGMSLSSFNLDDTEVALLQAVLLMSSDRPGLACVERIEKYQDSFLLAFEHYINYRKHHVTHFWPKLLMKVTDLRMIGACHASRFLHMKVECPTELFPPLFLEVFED
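Human TRb LBD (0.6 uM) plus Texas Red-labeled SRC2 peptide (20 nM), 1uM T3, 5% DMSO, 5 hr at ambient temperature. Decreased polarization (555/632 nm) flags inhibition; data normalized to free and bound peptide controls.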
TexasRed fluor = Total Fluorescence Counterscreen for Inhibitors of the Interaction of Thyroid Hormone Receptor and Steroid Receptor Coregulator 2. TRb/SRC2 Texas Red total fluorescence interference. Potency, µM (top dose mostly 106 µM), inactives show at the highest dose fluorescence change, negative = quenching. 280,000 compounds, 0.29% hits. AID 1479, 2009; active means well fitted curve in either direction with a large enough effect; inconclusive means small, poorly fitted or top-dose-only effect
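Human TRb ligand-binding domain at 0.6 uM with 20 nM Texas Red SRC2 peptide in Tris buffer containing 1 uM T3 and 5% DMSO, incubated with compound 5 h at ambient temperature. Total fluorescence (555/632 nm) calculated as parallel + 2 × perpendicular.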
Tau fluor counter = Counterscreen qHTS for Inhibitors of Tau Fibril Formation, Fluorescence Polarization; tau K18 P301L Alexa594 fluorescence, heparin fibrillization; Potency, µM (highest dose often 57.7 µM), for inactives: at the highest dose activity change, negative = decrease; AID 1463, 2008; 280,000 compounds, 0.93% hits; further: nearly all actives have a fitted effect of over 55% in size
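Human K18 P301L tau (15 uM unlabeled plus 0.24 uM Alexa 594-labeled, final) in 100 mM sodium acetate pH 7 was mixed with compound and 20 uM heparin and incubated 6 hr at 37 C.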
Tau FP inhib = qHTS for Inhibitors of Tau Fibril Formation, Fluorescence Polarization | Microtubule-associated protein tau (Homo sapiens), P10636 | K18 P301L tau heparin fibrillization, Alexa594 FP, 6 h | Potency, µM (top dose mostly 57.7 µM), without a hit: at the highest dose activity, negative = inhibition, actives largely listed as inhibitors | 280,000 compounds, 0.39% hits; further: nearly all actives have a fitted effect of over 55% in size
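Heparin (20 uM) drove fibril formation of recombinant tau K18 P301L, 15 uM unlabeled with 0.24 uM Alexa 594 label, for 6 hr at 37 C in 100 mM sodium acetate pH 7. Fluorescence polarization (555/632 nm) read 1 hr after 30 uM ThT.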
RGS12 GoLoco inh = qHTS Assay for Inhibitors of RGS12 GoLoco Motif Activity (Red Fluorophore); Gai1:RGS12 GoLoco peptide FP, rhodamine, 10 min; 230,000 compounds, 0.44% hits; AID 880, 2007; Potency, µM (doses to about 61.6 µM), for the others: at the highest dose activity, negative = inhibition, actives largely listed as inhibitors; Guanine nucleotide-binding protein G(i) subunit alpha-1 (Homo sapiens), P63096; active means well fitted inhibition curve with a large enough effect, not every such curve was filed as active; inactive means no such curve, though single readings can be large or run the other way; further: nearly all actives have a fitted effect of over 30% in size
Numbers without * were called inactive; u = inconclusive; x = no result given; [ ] = another dose, or the depositor's remark. A selection: hits, their analogues and other compounds. The true share with any hit is near 3.1%. Unless noted, the call rests on the fitted dose curve; in most records, active means well fitted curve in the direction sought with a large enough effect; inconclusive means small, poorly fitted or top-dose-only effect, or another doubt; inactive means no such curve, though single readings can be large; an effect the other way counts as inactive or inconclusive. Unless noted, on the % scale 0 is the no-effect control and ±100 the full control effect; potency means the concentration at half of the fitted maximal effect.

SMILES | Tau fibril ThT | TRb SRC2 PPI | TexasRed fluor | Tau fluor counter | Tau FP inhib | RGS12 GoLoco inh
CSc1ncc(Cl)c(C(=O)Nc2c(C(=O)Nc3cccc(Cl)c3)oc3ccccc23)n1 | 5% | 4% | -25% | -6% | -18% | x
C/C(=N/Nc1ccc(F)cc1)c1ccc(Cl)s1 | u | 6% | 10% | 14µM*[quencher] | 7% | 20%
CCNC(=O)c1ccc(-n2c(-c3ccccc3)cc3c2CCCCC3)cc1 | 21% | 4% | -12% | u | 11µM* | x
Cc1cccc(C)c1NC(=O)N1C2CCC1CC(O)(c1cccnc1)C2 (centres undefined) | -2% | 1% | -4% | -4% | -5% | 0%
Nc1cccc(Nc2nc(OC(C(F)(F)F)C(F)(F)F)nc(OC(C(F)(F)F)C(F)(F)F)n2)c1 | 4% | 7% | -3% | 14µM*[quencher] | 12% | 4%
O=C(Nc1cccc(-c2csc(Nc3ccc(Cl)cc3)n2)c1)c1cc([N+](=O)[O-])cc(C(F)(F)F)c1 | u | -7% | -1% | 7.1µM*[quencher] | 5% | 5%
O=C(Cn1cnc([N+](=O)[O-])c1)Nc1cc(Oc2ccc(Cl)cc2Cl)cc([N+](=O)[O-])c1 | u | -1% | -3% | 4.5µM*[quencher] | u | 7%
Cc1ccc2c(CC(=O)Nc3ccc(S(=O)(=O)N4CCCCC4C)cc3)coc2c1 (centres undefined) | 8% | 5% | -9% | u | u | x
O=C(O)c1ccc(NC2=C/C(=N/S(=O)(=O)c3ccccc3)c3ccccc3C2=O)cc1 | 14µM* | u | -9% | u | u | 1%
CCOCCN1CCN(c2c(CC)c(C)nc3cc(-c4cc(OC)cc(OC)c4)nn23)CC1 | -4% | 15% | -1% | -6% | -4% | 25%
CCOc1ccc(CCNC(=O)c2ccc3c(c2)N(Cc2cccc(Cl)c2)C(=O)c2ccccc2S3(=O)=O)cc1OCC | 6% | -8% | 3% | -17% | u | x
Cc1cc(Nc2cccc(Cl)c2)nc2ccc(NC(=O)c3cncc(Br)c3)cc12 | u | 5% | -7% | 6.3µM*[quencher] | -11% | x
CC1(C)CNc2cc(N)ccc2S1 | 16µM* | -14% | -2% | 14µM*[quencher] | u | 4%
Cn1/c(=N/N=C/c2ccc([N+](=O)[O-])cc2)sc2ccccc21 | u | x | x | -7% | 4% | -43%
N=C1/C(=C/c2cccs2)C(=O)N=C2SN=C(SCc3ccccc3)N12 | 18µM* | 9% | -3% | u | 3% | 9%
CCNc1ccc(Br)cc(C(=O)/C=C/c2c(Cl)cccc2Cl)c1=O | 13µM* | -2% | -2% | u | u | 73%
CCN(CC)CC(=O)Nc1ccc2c(c1)N(C(=O)CN(CC)CC)c1ccccc1CC2 | -16% | 2% | -5% | -6% | 2% | 1%
CCN(CC)c1ccc(/C=N/N2CCN(c3ccccn3)CC2)cc1 | 1.3µM* | -6% | 2% | u | 0% | 0%
Cc1ccsc1C1NC(=O)c2c(sc3c2CCN(C)C3)N1 (centres undefined) | u | -11% | 17% | -23% | u | 67%
Cc1ccccc1NC(=S)NCCc1c[nH]c2ccccc12 | -13% | -1% | 0% | -22% | 6% | 22%
CCCCCSc1nc2sc3c(c2c(=O)n1-c1ccccc1)CCN(C(C)=O)C3 | u | -28%[53 µM] | 0.018µM*[quencher] | -10% | u | x
COC(=O)CCSc1cc(NCCOC(C)=O)c([N+](=O)[O-])c2nonc12 | 11µM* | -1% | -2% | u | -10% | 1%
COc1cc2c(cc1OC)CN(C(=O)Nc1ccccc1)CC2 | -10% | -10% | 112µM*[quencher] | -10% | -7% | x
COc1ccc2[nH]cc(/C=C/C(=O)c3ccccc3)c2c1 | u | -2% | -5% | 8.9µM*[quencher] | 11% | 3%
O=C1Nc2ccccc2C12OCCCCO2 | -11% | 6% | 2% | 1% | 2% | -3%
SMILES | Tau fibril ThT | TRb SRC2 PPI | TexasRed fluor | Tau fluor counter | Tau FP inhib | RGS12 GoLoco inh
Cc1ccc(NS(=O)(=O)c2ccc(Cl)c(C(=O)Nc3ccccc3-c3nc4ccccc4[nH]3)c2)cc1C | u | 5% | 0% | u | 14µM* | -8%
COc1ccc(NC(=S)Nc2ccc3nc(C)c(C)nc3c2)cc1 | u | 7% | 1% | -17% | 4% | -1%
C/C(=N\NC(=O)c1ccc(=O)[nH]n1)c1cccnc1 | -3% | 3% | 0% | 7% | 1% | -6%
O=c1[nH][nH]cc1C=Nc1ccccc1O | -12% | -4% | -3% | 0% | 3% | 10%
COc1cc(/C=N/NC(=O)C(=O)/C=C2\NC3(CCCC3)Cc3ccccc32)ccc1O | u | 9% | 1% | u | u | 13%
Cc1ccc(NS(=O)(=O)c2cc(NC(=O)c3ccc4c(c3)NC(=O)CS4)ccc2Cl)c(C)c1 | -13% | 4% | -2% | u | 25µM* | -17%
O=C(COC(=O)C1CC(=O)N(c2nc(-c3ccccc3)cs2)C1)c1ccccc1 (centres undefined) | -8% | -5% | 1% | -21% | -14% | 3%
CC1CCN(c2nc(Cl)nc(Nc3ccc([N+](=O)[O-])cc3)n2)CC1 | u | -5% | -3% | 8.9µM*[quencher] | u | 7%
Cc1nn(-c2ccccc2)c(N)c1C1(O)C(=O)N(C(C)C)c2ccccc21 (centres undefined) | -12% | -2% | 2% | -13% | -7% | 1%
CCOC(=O)Cc1csc(NC(=O)c2sc3nc4cc(C)ccc4cc3c2N)n1 | 2.5µM* | -18% | 6% | u | 14% | 3%
Cc1onc(-c2c(Cl)cccc2Cl)c1C(=O)NC(=S)Nc1sc2c(c1C(N)=O)CCC(C)C2 (centres undefined) | -1% | 3% | 1% | 1% | -10% | 3%
CCCCCc1ccc(OCCC[n+]2ccccc2)c(CCCCC)c1 | u | 71µM* | -11% | -14% | 11% | 8%
CCC(=O)Oc1c(Sc2ccc(Cl)cc2)c(C)nn1-c1ccccc1 | 22µM* | -5% | 0% | -30% | u | x
COc1ccc(NS(=O)(=O)c2ccc3nc(COc4cccc5ccccc45)[nH]c3c2)cc1 | -11% | 8% | -1% | 10µM*[quencher] | 22µM* | 120%
CN1CCc2c(sc3c2C(=O)NC(/C=C\c2ccccc2)N3)C1 (centres undefined) | 18µM* | 4% | 8% | -18% | -15% | 24%
CCOc1ccc(NCc2cc3cc(OC)ccc3[nH]c2=O)cc1 | 6.3µM* | 0% | -2% | u | -6% | 14%
